# Data published in PubChem BioAssay.
# “And” between values parts separate entries of the source, which are not always exact repeats. Equal values may be shown once. The source made the active and inactive calls.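 The calls were made as follows, unless noted: active = thallium flux through the channel raised or lowered by more than 3 SD from vehicle-only wells, actives on both sides; inactive = the rest.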
# What was measured:
# [1] = P. berghei load reduction in hepatocytes – cell-based, HepG2, luciferase luminescence, HepG2 viability, primary screen (AID 624349; in the data active = parasite load remaining mostly below about 12%, no sharp cut-off; inactive = mostly above about 10%;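 also: 100% = mean of DMSO negative control wells on the same plate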); details: P. berghei liver stage in HepG2, luciferase luminescence, concentration not given here; parasite load remaining: stronger effect = lower value; viability: measured here: HepG2 viability without parasites
# [2] = signal quenchers or enhancers, Cy5 substrate/SSB – biochemical, NIH Clinical Collection, E. coli SSB, artefact control for HCV NS3 helicase inhibitor project (AID 743268; call rule not given here); details: Cy5-oligo bound E. coli SSB, fluorescence interference
# [3] = tested on: Hepatitis C virus NS3 helicase; assay: blockers of NS3h binding to DNA – biochemical, fluorescence polarization, NIH Clinical Collection, primary screen (AID 743270; call rule not given here); details: NS3 helicase binding to Cy5-dT15 DNA, stronger effect = higher value, concentration not given here
# [4] = target: Single-stranded DNA-binding protein (Escherichia coli (strain K12)) (UniProt P0AGE0); assay: SSB-ssDNA binding inhibitors – biochemical, fluorescence polarization, NIH Clinical Collection, counter-screen for HCV NS3 helicase inhibitor project (AID 743271; in the data active = inhibition above about 28%); details: E. coli SSB-DNA binding, stronger effect = higher value, concentration not given here
# [5] = compounds distorting NS3 helicase fluorescence signal – biochemical, NIH Clinical Collection, artefact control for HCV NS3 helicase inhibitor project (AID 743272; call rule not given here;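 also: HCV NS3 helicase with a Cy5 labelled single stranded DNA probe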); details: fluorescence interference counterscreen, HCV NS3 helicase assay; stronger effect = lower value
# [6] = target: 6-phosphogluconate dehydrogenase, decarboxylating (Homo sapiens) (UniProt P52209); assay: inhibition of human phosphogluconate dehydrogenase – biochemical, recombinant enzyme, NADPH absorbance, primary screen (AID 1159550;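 active = at least 20% inhibition of 6-phosphogluconate dehydrogenase activity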); details: recombinant 6PGD, NADPH absorbance 341 nm; at 10 µM; stronger effect = higher value
# Sequence of 6-phosphogluconate dehydrogenase, decarboxylating (Homo sapiens) (P52209 whole entry, looked up): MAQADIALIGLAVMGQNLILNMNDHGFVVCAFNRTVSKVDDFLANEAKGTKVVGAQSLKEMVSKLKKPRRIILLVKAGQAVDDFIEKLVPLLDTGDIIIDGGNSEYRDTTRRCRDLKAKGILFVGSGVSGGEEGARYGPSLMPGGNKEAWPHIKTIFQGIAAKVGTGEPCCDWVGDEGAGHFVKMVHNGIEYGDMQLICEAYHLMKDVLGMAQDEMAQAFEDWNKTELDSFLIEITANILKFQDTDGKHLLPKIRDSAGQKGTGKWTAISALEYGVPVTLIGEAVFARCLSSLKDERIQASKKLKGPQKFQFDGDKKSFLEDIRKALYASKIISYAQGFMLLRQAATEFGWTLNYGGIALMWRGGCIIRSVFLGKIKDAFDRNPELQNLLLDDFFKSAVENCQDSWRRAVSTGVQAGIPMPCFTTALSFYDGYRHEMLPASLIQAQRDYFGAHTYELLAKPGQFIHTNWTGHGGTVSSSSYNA
# [7] = modulation of C. elegans fzo-1 (AID 1259413; call rule not given here;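 also: fzo-1 mutant C. elegans worms in liquid wells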); details: C. elegans fzo-1 modulator screen, mean read-out; stronger effect = higher value
# [8] = EMT-state selective cytotoxicity in co-culture – imaging, PC-3E GFP, TEM4-18 mCherry, primary screen (AID 1345086;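 active = compounds killing one labelled cell type while sparing the other, by normalised counts and ratio limits, not self-fluorescent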;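 as to all read-outs here: cells exposed to compound for 72 h before imaging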;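 as to red/green cell ratio (normalised): normalised mesenchymal count divided by normalised epithelial count so high means epithelial killing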); details: PC-3E GFP / TEM4-18 mCherry co-culture, imaging cell counts, at 1 µM; for red/green cell ratio (normalised): actives lie on both sides, counts scaled to control wells, 1 = unselective
# [9] = MELAS cybrid and Rieske KO viability enhancers – cell-based, MELAS cybrids, Rieske KO mouse fibroblasts, CellTiter-Glo, primary screen (AID 1508586;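 active = mean z-score across replicates of 1.96 or higher in either the MELAS or the Rieske mutant cell line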;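 also: z relative to plate mean and SD of compound and empty wells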); details: low glucose
# [10] = tested on: F380Y; assay: BK channel mutant inhibitors and activators – cell-based, U2OS BacMam, thallium flux, beta subunits, selectivity assay, profiling panel (AID 1259406); details: U2OS BacMam BK variants, at 30 µM;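 also: initial slope of Thallos dye fluorescence rise after thallium is added; log ratio against the mean of 0.3% DMSO vehicle wells on the same plate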
# [11] = tested on: F380Y/beta1; assay: as above; details: U2OS BacMam BK variants, at 30 µM
# [12] = tested on: F380Y/beta2Delta; assay: as above; details: U2OS BacMam BK variants, at 30 µM
# [13] = tested on: F380Y/beta4; assay: as above; details: U2OS BacMam BK variants, at 30 µM
# [14] = target: Calcium-activated potassium channel subunit alpha-1 (Homo sapiens) + Leucine-rich repeat-containing protein 26 (Homo sapiens) (UniProt Q12791+Q2I0M4); assay: as above; details: U2OS BacMam BK variants, F380Y/Slo1WT/gamma1, at 30 µM
# Sequence of Calcium-activated potassium channel subunit alpha-1 (Homo sapiens) + Leucine-rich repeat-containing protein 26 (Homo sapiens) (Q2I0M4 whole entry, looked up, one chain of several): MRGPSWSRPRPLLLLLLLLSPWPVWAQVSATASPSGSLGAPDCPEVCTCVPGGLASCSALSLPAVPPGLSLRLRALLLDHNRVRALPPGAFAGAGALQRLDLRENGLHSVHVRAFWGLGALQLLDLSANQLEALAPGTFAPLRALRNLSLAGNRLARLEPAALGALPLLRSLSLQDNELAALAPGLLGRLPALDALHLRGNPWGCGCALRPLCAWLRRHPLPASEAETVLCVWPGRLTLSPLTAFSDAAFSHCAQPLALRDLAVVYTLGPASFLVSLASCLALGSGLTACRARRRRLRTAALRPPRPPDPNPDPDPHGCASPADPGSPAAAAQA
# [15] = tested on: R275C; assay: as above; details: U2OS BacMam BK variants, at 30 µM
# [16] = tested on: R275C/beta1; assay: as above; details: U2OS BacMam BK variants, at 30 µM
# [17] = tested on: R275C/beta2Delta; assay: as above; details: U2OS BacMam BK variants, at 30 µM
# [18] = target: Mitogen-activated protein kinase 7 (Homo sapiens) (UniProt Q13164); assay: Gal4-ERK5 driven luciferase induction – cell-based, HTS, primary screen (AID 1508626;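 active = luciferase signal above three times the same-plate solvent-only control wells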;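 also: luciferase driven by Gal4-ERK5 fusion binding five Gal4 sites before minimal TATA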); details: HeLa Gal4-ERK5 transactivation, 18 h, at 5 µM, stronger effect = higher value
# Sequence of Mitogen-activated protein kinase 7 (Homo sapiens) (Q13164 whole entry, looked up, the tested form may be a part): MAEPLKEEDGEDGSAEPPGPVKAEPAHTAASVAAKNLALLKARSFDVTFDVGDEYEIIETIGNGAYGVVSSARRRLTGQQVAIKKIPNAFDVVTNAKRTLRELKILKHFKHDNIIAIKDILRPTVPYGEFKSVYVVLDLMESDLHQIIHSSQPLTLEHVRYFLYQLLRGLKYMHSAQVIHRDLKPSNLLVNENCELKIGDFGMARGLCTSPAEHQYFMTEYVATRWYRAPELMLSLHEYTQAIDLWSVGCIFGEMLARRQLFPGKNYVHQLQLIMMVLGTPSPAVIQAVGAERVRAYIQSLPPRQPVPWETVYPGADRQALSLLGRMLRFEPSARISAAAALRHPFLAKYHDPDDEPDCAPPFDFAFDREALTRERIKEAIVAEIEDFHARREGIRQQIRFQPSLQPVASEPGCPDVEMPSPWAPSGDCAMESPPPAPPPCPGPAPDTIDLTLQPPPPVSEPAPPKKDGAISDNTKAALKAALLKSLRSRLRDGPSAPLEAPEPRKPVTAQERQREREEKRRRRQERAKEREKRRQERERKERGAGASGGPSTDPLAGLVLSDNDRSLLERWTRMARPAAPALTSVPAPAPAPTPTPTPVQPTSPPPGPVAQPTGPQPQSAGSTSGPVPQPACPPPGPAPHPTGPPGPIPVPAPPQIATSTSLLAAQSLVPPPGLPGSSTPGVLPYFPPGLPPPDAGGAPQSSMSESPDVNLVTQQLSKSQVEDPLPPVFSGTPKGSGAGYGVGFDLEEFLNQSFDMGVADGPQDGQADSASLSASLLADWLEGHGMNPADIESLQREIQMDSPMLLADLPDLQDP
# [19] = viability loss with induced miR-34 in A549 – imaging, A549 dox-inducible miR-34, nuclei and caspase counts, primary screen (AID 1347080;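 active = compounds whose cell count with miR-34 switched on is under 0.7 times the count with it off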); details: A549 miR-34 inducible, Hoechst nuclei count, 48 h
# [20] = measured here: epithelial PC-3E GFP cell survival
# [21] = measured here: mesenchymal TEM4-18 mCherry cell survival
# [22] = MELAS cybrid survival, CellTiter-Glo 48 h, stronger effect = higher value
# [23] = Rieske KO mouse fibroblast survival, CellTiter-Glo 72 h
# [24] = stronger effect = lower value, cell number ratio, induced over uninduced
# [25] = measured here: relative caspase fold change +Dox/-Dox
# [26] = measured here: total cells with miR-34 induction, stronger effect = lower value
# [27] = measured here: total cells without miR-34 induction
structure (smiles),measurement,setting,value
COc1ccc(/C=C/C(=O)Nc2ccccc2C(=O)O)cc1OC,parasite load remaining,[1],13.7% (inactive) and 10.8% (inactive) and 12.8% (inactive)
same,viability,[1],99.2% and 76.6% and 140%
same,fluorescence ratio,[2],1.05 (inactive)
same,inhibition,[3],0.4% (inactive)
same,inhibition,[4],-1.64% (inactive)
same,fluorescence ratio,[5],0.99 (inactive)
same,inhibition,[6],5.84% (inactive)
same,mean signal,[7],225 (inactive)
same,red/green cell ratio (normalised),[8],0.8 (inactive)
same,normalised cell number,[8]; [20],1.21
same,normalised cell number,[8]; [21],0.98
same,z-score,[9]; [22],0.761 (inactive) and 0.318 (inactive)
same,z-score,[9]; [23],-0.0722 and 0.758
same,log fold change Tl+ flux,[10],-0.0454 (inactive)
same,log fold change Tl+ flux,[11],-0.00383 (inactive)
same,log fold change Tl+ flux,[12],-0.0218 (inactive)
same,log fold change Tl+ flux,[13],-0.0244 (inactive)
same,log fold change Tl+ flux,[14],-0.0322 (inactive)
same,log fold change Tl+ flux,[15],-0.0585 (inactive)
same,log fold change Tl+ flux,[16],-0.0786 (inactive)
same,log fold change Tl+ flux,[17],0.0483 (inactive)
CCCCCCCCCCCCC(C(=O)O)C(C)C(=O)O (centres undefined),inhibition,[6],-10.3% (inactive)
COC(=O)[C@H](O)[C@H]1C(C)(C)C(=O)[C@@H]2C[C@]3(O)[C@@H]4CC(=O)O[C@@H](c5ccoc5)[C@]4(C)CC[C@@H]3[C@@]1(C)C2=O,inhibition,[6],1.04% (inactive)
CC(=O)O[C@@H]1CC2C(C)(C)C=CC(=O)[C@]2(C)C2CC[C@@]3(C)[C@H](c4ccoc4)OC(=O)C4OC43[C@@]21C (some centres undefined),inhibition,[6],-6.87% (inactive)
CS(=O)(=O)c1ccc(C2=C(c3ccccc3)C(=O)OC2)cc1,fluorescence ratio,[2],1.03 (inactive)
same,inhibition,[3],3.56% (inactive)
same,inhibition,[4],1.44% (inactive)
same,fluorescence ratio,[5],0.97 (inactive)
same,inhibition,[6],-26.3% (inactive)
same,mean signal,[7],215 (inactive)
same,red/green cell ratio (normalised),[8],0.98 (inactive)
same,normalised cell number,[8]; [20],0.93
same,normalised cell number,[8]; [21],0.92
same,z-score,[9]; [22],-0.068 (inactive) and 0.18 (inactive) and -0.373 (inactive)
same,z-score,[9]; [23],-0.00526 and -0.204 and -0.438
same,luciferase signal,[18],192 AU (inactive)
same,log fold change Tl+ flux,[10],0.0227 (inactive)
same,log fold change Tl+ flux,[11],0.00163 (inactive)
same,log fold change Tl+ flux,[12],0.00326 (inactive)
same,log fold change Tl+ flux,[13],-0.000569 (inactive)
same,log fold change Tl+ flux,[14],0.022 (inactive)
same,log fold change Tl+ flux,[15],-0.068 (inactive)
same,log fold change Tl+ flux,[16],0.023 (inactive)
same,log fold change Tl+ flux,[17],0.00437 (inactive)
COc1ccc(-c2cc(=O)c3c(OC)c(OC)c(OC)c(OC)c3o2)cc1OC,parasite load remaining,[1],46.2% (inactive)
same,viability,[1],66.9%
same,fluorescence ratio,[2],1.01 (inactive)
same,inhibition,[3],-1.19% (inactive)
same,inhibition,[4],-2.41% (inactive)
same,fluorescence ratio,[5],0.96 (inactive)
same,inhibition,[6],2.3% (inactive)
same,mean signal,[7],277 (inactive)
same,red/green cell ratio (normalised),[8],1.15 (inactive)
same,normalised cell number,[8]; [20],0.98
same,normalised cell number,[8]; [21],1.13
same,fold change,[19]; [24],0.981 (inactive) and 0.97 (inactive)
same,fold change,[19]; [25],1.14 and 0.279
same,cell count,[19]; [26],9210 and 7680
same,cell count,[19]; [27],9390 and 7920
same,z-score,[9]; [22],-0.237
same,z-score,[9]; [23],2.19
same,luciferase signal,[18],48 AU (inactive)
same,log fold change Tl+ flux,[10],0.00321 (inactive)
same,log fold change Tl+ flux,[11],0.0362 (inactive)
same,log fold change Tl+ flux,[12],0.0292 (inactive)
same,log fold change Tl+ flux,[13],-0.0316 (inactive)
same,log fold change Tl+ flux,[14],-0.341 (active)
same,log fold change Tl+ flux,[15],-0.784 (active)
same,log fold change Tl+ flux,[16],-0.176 (active)
same,log fold change Tl+ flux,[17],-0.278 (active)
Cc1occc(=O)c1O,parasite load remaining,[1],65.4% (inactive)
same,viability,[1],68.2%
same,fluorescence ratio,[2],1 (inactive)
same,inhibition,[3],-7.21% (inactive)
same,inhibition,[4],-2.76% (inactive)
same,fluorescence ratio,[5],0.97 (inactive)
same,inhibition,[6],8.86% (inactive)
same,mean signal,[7],263 (inactive)
same,red/green cell ratio (normalised),[8],0.9 (inactive)
same,normalised cell number,[8]; [20],1.16
same,normalised cell number,[8]; [21],1.05
same,fold change,[19]; [24],1.32 (inactive)
same,fold change,[19]; [25],0.534
same,cell count,[19]; [26],9050
same,cell count,[19]; [27],6830
same,luciferase signal,[18],52 AU (inactive)
same,log fold change Tl+ flux,[10],0.00693 (inactive)
same,log fold change Tl+ flux,[11],0.0152 (inactive)
same,log fold change Tl+ flux,[12],0.00122 (inactive)
same,log fold change Tl+ flux,[13],0.0304 (inactive)
same,log fold change Tl+ flux,[14],0.0152 (inactive)
same,log fold change Tl+ flux,[15],-0.0195 (inactive)
same,log fold change Tl+ flux,[16],-0.0131 (inactive)
same,log fold change Tl+ flux,[17],0.041 (inactive)
